From PubChem BioAssay (NCATS)
Records with an inconclusive call do not appear. Active and inactive are the calls of the source. Unless noted, calls follow the shape of the dose curve; as a rule, active = well fitted curve in either direction with a large enough effect (not every such curve was filed as active); inconclusive = small, poorly fitted or top-dose-only effect, or another doubt; inactive = flat fitted curve, though single readings scatter.

Assays:
[1] = AP1 Signaling Pathway (AID 357); settings: ME-180 AP-1-bla reporter, EGF-induced, beta-lactamase ratio, 5 h; at 17.2 µM (top of the series) unless noted;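 also: ME-180 reporter cells stimulated with EGF at its EC50 level; % is scaled to controls: 0 for no effect and ±100 for the full control effect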
Outline: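 Beta-lactamase reporter under AP-1 response element, ME-180 background. Stimulus: EC50 EGF. Compound exposure 5 h, 37 °C. Detection: CCF4, 2.5 h RT, 460/530 nm. Values: AC50 from titration.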

[2] = target: Cytochrome P450 1A2 (Homo sapiens) (UniProt P05177); assay: p450-cyp1a2 (AID 410; calls by dose curve; also: potency is read from the fitted curve at half-maximal effect;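 as to activity change, negative = inhibition: -100% = full effect of reference inhibitor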)
Chain of Cytochrome P450 1A2 (Homo sapiens) (P05177 whole entry, looked up): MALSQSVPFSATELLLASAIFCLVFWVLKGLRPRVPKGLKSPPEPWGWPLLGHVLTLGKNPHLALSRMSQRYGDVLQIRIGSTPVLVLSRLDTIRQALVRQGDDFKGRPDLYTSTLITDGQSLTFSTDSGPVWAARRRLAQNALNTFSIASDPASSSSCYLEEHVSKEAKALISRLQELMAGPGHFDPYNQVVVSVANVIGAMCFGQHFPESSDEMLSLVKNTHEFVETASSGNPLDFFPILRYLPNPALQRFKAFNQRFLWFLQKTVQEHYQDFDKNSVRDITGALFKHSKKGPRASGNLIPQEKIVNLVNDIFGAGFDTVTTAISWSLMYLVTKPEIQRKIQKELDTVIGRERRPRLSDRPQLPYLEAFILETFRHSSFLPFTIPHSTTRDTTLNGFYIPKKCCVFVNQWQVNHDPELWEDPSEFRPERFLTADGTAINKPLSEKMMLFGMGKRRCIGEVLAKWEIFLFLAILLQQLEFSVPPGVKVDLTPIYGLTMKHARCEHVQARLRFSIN
Outline: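 O-Demethylation of luciferin 6' methyl ether by human CYP1A2 is monitored as luciferase luminescence. Substrate sits at Km (100uM); enzyme is 20nM. Values are scaled to 57 uM furafylline as maximal inhibition.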

[3] = Stat Signaling Pathway (AID 446); settings: ME-180 SIE beta-lactamase reporter, IL-6 stimulated, 5 h; at 17.2 µM (top of the series) unless noted;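 also: ME-180 cervical cancer cells given 40 pM IL-6 alongside compound; SIE-controlled beta-lactamase reporter measured as 460/530 nm FRET emission ratio; % is scaled to controls: 0 for no effect and ±100 for the full control effect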
Outline: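 Normalization used AC90 stimulation (300 pM IL-6) and AC90 inhibition (125 nM pan-JAK inhibitor at 40 pM IL-6). The underlying signal is SIE-driven beta-lactamase in ME-180 cells after 5 h IL-6 exposure with compound.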

[4] = target: Glucocorticoid receptor (Homo sapiens) (UniProt P04150); assay: GR-GFP Redistribution (AID 450;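 active = compounds whose dose series gives a full or clear partial fitted curve of increased nuclear translocation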; also: potency is read from the fitted curve at half-maximal effect)
Chain of Glucocorticoid receptor (Homo sapiens) (P04150 whole entry, looked up, the tested form may be a part): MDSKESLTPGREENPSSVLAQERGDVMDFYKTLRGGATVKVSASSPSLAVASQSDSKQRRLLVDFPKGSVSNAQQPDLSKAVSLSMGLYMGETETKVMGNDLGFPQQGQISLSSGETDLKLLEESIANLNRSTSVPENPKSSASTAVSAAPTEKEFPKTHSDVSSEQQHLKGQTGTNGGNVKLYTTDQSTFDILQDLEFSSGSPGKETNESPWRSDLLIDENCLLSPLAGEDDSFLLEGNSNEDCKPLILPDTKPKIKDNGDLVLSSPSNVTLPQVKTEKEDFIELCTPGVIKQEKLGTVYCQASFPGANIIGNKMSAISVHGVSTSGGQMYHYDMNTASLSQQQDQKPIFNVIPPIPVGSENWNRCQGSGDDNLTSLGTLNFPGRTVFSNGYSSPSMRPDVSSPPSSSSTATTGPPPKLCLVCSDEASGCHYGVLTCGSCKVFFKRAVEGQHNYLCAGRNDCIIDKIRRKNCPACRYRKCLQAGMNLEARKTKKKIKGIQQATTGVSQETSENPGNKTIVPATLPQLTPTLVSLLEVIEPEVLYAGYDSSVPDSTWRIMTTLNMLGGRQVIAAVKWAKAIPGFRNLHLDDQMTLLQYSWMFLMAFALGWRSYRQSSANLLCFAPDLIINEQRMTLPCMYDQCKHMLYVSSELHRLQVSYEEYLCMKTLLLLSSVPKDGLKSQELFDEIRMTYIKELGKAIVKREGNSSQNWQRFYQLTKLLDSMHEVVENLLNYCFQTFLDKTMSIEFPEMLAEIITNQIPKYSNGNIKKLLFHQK

[5] = target: Glucocorticoid receptor (Homo sapiens) (UniProt P04150); assay: GR-EFC Redistribution (AID 451; calls by dose curve; also: potency is read from the fitted curve at half-maximal effect); settings: CHO-K1 GR-EFC translocation, beta-gal luminescence, 2 h
Outline: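 Translocation of GR-ED fusion to nuclear EA restores b-gal, read by luminescence after 1 h room-temperature detection. Engineered CHO-K1 biosensor cells, 1,000/well, exposed 2 h at 37 C to titrations up to 46 uM final.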

[6] = target: Mitogen-activated protein kinase 10 (Mus musculus) (UniProt Q61831); assay: JNK3 AlphaScreen Assay (AID 530);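 also: kinase came from lysate of stimulated human HepG2 cells; signal reports phosphorylation of biotinylated GST-cJun 1-79 at Ser73 with 10 µM ATP; % is scaled to controls: 0 for no effect and ±100 for the full control effect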
Outline: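 qHTS titrations with 15 min compound pre-incubation before adding ATP (10 uM final). Read-out: AlphaScreen of Ser73-phosphorylated biotin-GST-cJun using HepG2 lysate JNK3 activated by IL-1β and TNFα.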

[7] = target: 3',5'-cyclic-AMP phosphodiesterase 4B (Homo sapiens) (UniProt Q07343); assay: qHTS Assay for Inhibitors of PDE-IV (AID 607; active = well fitted activation curve with a large enough effect in the main read-out, with a control signal flat, not every such curve was filed as active; also: % of control where 0% means no effect)
Chain of 3',5'-cyclic-AMP phosphodiesterase 4B (Homo sapiens) (Q07343 whole entry, looked up): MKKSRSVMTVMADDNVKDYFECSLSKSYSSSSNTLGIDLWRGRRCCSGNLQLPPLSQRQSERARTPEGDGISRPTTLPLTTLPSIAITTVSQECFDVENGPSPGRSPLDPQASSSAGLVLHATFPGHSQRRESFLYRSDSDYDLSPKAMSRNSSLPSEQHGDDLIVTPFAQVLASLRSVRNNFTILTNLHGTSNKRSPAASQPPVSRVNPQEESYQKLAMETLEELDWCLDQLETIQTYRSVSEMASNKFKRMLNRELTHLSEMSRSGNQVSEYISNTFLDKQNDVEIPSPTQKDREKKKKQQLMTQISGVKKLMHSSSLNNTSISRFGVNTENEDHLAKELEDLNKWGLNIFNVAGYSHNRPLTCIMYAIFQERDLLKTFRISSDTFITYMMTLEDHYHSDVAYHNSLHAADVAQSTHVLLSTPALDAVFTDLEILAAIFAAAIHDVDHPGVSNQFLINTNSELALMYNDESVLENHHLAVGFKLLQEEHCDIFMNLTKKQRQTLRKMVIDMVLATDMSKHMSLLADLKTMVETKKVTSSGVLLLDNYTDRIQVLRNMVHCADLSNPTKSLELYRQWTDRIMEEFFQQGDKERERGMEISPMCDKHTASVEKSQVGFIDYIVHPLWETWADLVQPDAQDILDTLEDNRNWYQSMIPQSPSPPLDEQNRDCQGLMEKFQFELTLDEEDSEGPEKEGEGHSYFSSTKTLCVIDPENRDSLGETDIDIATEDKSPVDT
Outline: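 HEK293 ACTOne cells with CNG channel (1000/well), endogenous PDE4; membrane potential dye, compounds up to 22.9 uM final. Fluorescence Ex 535/Em 590; RO 20-1724 (100 uM final) as reference.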

[8] = qHTS Assay for Identification of Small Molecule Agonists for Hypoxia Response Element Signaling Pathway (AID 914; active = well fitted activation curve with a large enough effect in the signal ratio, with a control signal flat, not every such curve was filed as active; the % refers to the signal ratio; also: % of control where 0% means no effect); settings: ME-180 (cervical carcinoma) HRE-bla reporter, beta-lactamase ratio, CoCl2, 17 h; activation: active compounds read high
Outline: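 Read-out: CCF4 FRET ratio of 460nm to 530nm emission (excitation 405nm) after 2.5 hours at room temperature, taken from HRE-bla ME-180 cells that had been exposed to compound and EC50 CoCl2 for 17 hours.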

[9] = target: Cytochrome P450 2C9 (Homo sapiens) (UniProt P11712); assay: qHTS Assay for Inhibitors and Substrates of Cytochrome P450 2C9 (AID 883; active = well fitted curve in the direction sought with a large enough effect; an effect the other way counts as inactive or inconclusive; also: % is scaled to controls: 0 for no effect and ±100 for the full control effect; nearly all actives have a fitted effect of over 60% in size)
Chain of Cytochrome P450 2C9 (Homo sapiens) (P11712 whole entry, looked up): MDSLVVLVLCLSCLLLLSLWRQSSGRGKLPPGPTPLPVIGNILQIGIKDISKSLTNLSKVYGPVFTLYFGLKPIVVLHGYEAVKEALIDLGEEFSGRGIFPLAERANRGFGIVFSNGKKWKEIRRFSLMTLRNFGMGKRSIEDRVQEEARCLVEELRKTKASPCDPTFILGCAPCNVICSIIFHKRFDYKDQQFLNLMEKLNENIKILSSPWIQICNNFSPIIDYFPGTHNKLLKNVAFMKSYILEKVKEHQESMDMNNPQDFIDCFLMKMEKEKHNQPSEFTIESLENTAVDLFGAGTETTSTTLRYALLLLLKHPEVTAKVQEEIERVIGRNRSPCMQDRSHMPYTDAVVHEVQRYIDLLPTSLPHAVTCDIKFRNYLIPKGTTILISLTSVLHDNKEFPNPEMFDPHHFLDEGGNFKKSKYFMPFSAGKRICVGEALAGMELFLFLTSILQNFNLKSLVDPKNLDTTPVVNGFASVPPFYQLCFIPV
Outline: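 Luminescent read-out of deoxyluciferin hydroxylation, normalized to 57uM sulphaphenazole (AC100). Reaction: 10nM enzyme, 100uM Luciferin-H (equal to KM), 25mM KPO4, 10 min compound preincubation, then 60 min with NADPH regeneration, both at 37C.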

[10] = target: Cytochrome P450 2D6 (Homo sapiens) (UniProt P10635); assay: qHTS Assay for Inhibitors and Substrates of Cytochrome P450 2D6 (AID 891; active = well fitted curve in the direction sought with a large enough effect; an effect the other way counts as inactive or inconclusive;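 also: luciferin methyl ether substrate demethylated by CYP2D6 with NADPH regeneration; % is scaled to controls: 0 for no effect and ±100 for the full control effect; nearly all actives have a fitted effect of over 60% in size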)
Chain of Cytochrome P450 2D6 (Homo sapiens) (P10635 whole entry, looked up): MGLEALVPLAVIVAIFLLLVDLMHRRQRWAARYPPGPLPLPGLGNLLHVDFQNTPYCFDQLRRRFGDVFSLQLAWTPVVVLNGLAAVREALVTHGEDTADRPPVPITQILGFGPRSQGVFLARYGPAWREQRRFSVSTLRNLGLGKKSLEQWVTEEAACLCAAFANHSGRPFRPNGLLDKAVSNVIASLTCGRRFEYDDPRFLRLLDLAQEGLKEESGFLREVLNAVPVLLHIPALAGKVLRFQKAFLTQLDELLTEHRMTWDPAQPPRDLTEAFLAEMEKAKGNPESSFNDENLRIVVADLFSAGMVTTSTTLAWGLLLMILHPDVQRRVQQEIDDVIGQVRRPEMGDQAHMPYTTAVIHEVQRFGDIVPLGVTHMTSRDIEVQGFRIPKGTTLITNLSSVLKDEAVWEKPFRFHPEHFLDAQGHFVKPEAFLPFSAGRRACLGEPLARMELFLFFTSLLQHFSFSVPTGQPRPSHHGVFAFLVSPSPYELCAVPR
Outline: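 Luminescent read-out of luciferin formed by 5 nM human CYP2D6 demethylating 30 uM Luciferin-ME EGE (Km level) over 60 min at room temperature after NADPH regeneration addition. Data normalized to full inhibition by 1.43 uM quinidine.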

[11] = target: Cytochrome P450 2C19 (Homo sapiens) (UniProt P33261); assay: qHTS Assay for Inhibitors and Substrates of Cytochrome P450 2C19 (AID 899; active = well fitted curve in the direction sought with a large enough effect; an effect the other way counts as inactive or inconclusive; also: % is scaled to controls: 0 for no effect and ±100 for the full control effect; nearly all actives have a fitted effect of over 60% in size)
Chain of Cytochrome P450 2C19 (Homo sapiens) (P33261 whole entry, looked up): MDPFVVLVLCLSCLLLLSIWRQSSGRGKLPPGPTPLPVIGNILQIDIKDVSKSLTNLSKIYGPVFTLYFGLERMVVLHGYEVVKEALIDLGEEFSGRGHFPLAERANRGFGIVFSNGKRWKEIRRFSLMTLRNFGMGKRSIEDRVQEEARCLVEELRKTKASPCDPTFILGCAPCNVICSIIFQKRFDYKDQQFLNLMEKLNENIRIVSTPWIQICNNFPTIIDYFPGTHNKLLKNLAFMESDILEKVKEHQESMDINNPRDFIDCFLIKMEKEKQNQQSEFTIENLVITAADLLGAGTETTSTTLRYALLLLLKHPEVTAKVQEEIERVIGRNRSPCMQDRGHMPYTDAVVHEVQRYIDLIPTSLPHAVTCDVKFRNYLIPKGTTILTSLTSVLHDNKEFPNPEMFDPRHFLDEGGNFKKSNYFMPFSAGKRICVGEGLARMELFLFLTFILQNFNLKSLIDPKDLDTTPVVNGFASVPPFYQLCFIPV
Outline: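 Luminescence readout of luciferin formed from 10uM Luciferin-H EGE (KM level) by 5 nM CYP2C19 in 50mM KPO4. 60 min NADPH-driven reaction at 37C after 10 min compound preincubation; data scaled to 57uM ketoconazole inhibition.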

[12] = NFAT Signaling Pathway (AID 444); settings: Jurkat NFAT-bla M1, carbachol, beta-lactamase ratio, 5 h; at 17.2 µM (top of the series) unless noted;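 also: carbachol stimulus at about its EC50 of 1 µM final; % is scaled to controls: 0 for no effect and ±100 for the full control effect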
Outline: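 Read-out: CCF4 FRET ratio (460 nm/530 nm) after 1 h RT dye loading, used for %activity and AC50 from titration series. Cells: Jurkat NFAT-β-lactamase/M1 line, treated with compound plus 1 uM carbachol for 5 h, 37 °C.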

[13] = target: Guanine nucleotide-binding protein G(i) subunit alpha-1 (Homo sapiens) (UniProt P63096); assay: qHTS Assay for Inhibitors of RGS12 GoLoco Motif Activity (Green Fluorophore) (AID 879; active = well fitted curve in the direction sought with a large enough effect; an effect the other way counts as inactive or inconclusive;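 also: 0% = labeled peptide with Gαi1 and full inhibition = labeled peptide alone without protein; negative values mean loss of peptide binding seen as reduced polarization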)
Chain of Guanine nucleotide-binding protein G(i) subunit alpha-1 (Homo sapiens) (P63096 whole entry, looked up): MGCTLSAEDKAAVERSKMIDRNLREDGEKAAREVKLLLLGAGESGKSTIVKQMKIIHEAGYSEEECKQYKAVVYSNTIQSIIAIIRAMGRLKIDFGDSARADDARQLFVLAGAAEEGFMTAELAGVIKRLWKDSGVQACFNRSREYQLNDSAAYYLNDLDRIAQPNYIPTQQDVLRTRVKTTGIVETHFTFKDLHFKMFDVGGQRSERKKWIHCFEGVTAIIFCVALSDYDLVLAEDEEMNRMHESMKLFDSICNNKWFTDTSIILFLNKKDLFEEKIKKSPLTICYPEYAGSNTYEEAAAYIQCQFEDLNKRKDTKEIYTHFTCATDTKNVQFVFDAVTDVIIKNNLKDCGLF
Outline: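 A drop in FITC polarization marked displacement of the FITC-tagged RGS12 GoLoco peptide (10 nM) from Gαi1 (50 nM). Compounds were incubated 10 min at room temperature in Tris pH 7.5 buffer containing 150 mM NaCl, 0.1 mM GDP and 0.05% NP40; unlabeled peptide titration served as control.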

[14] = qHTS Assay for Identification of Small Molecule Agonists for Thrombopoietin (TPO) Signaling Pathway (AID 917; active = well fitted curve in the direction sought with a large enough effect; an effect the other way counts as inactive or inconclusive; also: % is scaled to controls: 0 for no effect and ±100 for the full control effect)
Outline: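 Quantitative HTS for pathway activators: compounds were pin-transferred onto IL-3-starved Ba/F3 cells expressing human TPO receptor, TPO was added at its EC50 (26 pM final), and after 24 hrs at 37 C reporter luciferase was measured.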

[15] = target: Pyruvate kinase (Leishmania mexicana) (UniProt Q27686); assay: qHTS Validation Assay for Inhibitors of Leishmania Mexicana Pyruvate Kinase (AID 945; active = well fitted curve in the direction sought with a large enough effect; an effect the other way counts as inactive or inconclusive;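 also: 0% = DMSO only neutral control wells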)
Chain of Pyruvate kinase (Leishmania mexicana) (Q27686 2-499 E452W): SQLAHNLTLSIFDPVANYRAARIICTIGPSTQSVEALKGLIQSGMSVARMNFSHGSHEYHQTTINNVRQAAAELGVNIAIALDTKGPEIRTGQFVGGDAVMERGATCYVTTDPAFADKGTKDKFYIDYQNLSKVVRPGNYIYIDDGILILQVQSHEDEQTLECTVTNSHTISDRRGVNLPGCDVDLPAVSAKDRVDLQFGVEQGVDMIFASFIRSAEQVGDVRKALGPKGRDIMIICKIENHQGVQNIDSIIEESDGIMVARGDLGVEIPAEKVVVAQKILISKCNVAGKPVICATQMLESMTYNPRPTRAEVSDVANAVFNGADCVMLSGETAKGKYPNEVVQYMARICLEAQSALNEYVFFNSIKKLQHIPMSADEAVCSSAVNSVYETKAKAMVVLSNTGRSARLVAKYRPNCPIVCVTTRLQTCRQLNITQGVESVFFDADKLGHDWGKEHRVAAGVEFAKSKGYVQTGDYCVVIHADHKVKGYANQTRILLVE
Outline: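 Substrate mix (0.5 mM PEP, 0.1 mM ADP, 7 mM MgCl2, 50 mM KCl, pH 7.2 imidazole) received compound by pin tool, then 0.2 nM LmPYK E451W. After 1 h at room temperature, PKLight was added and luminescence measured.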

[16] = target: Pyruvate kinase PKM (Homo sapiens) (UniProt P14618); assay: qHTS Assay for Activators of Human Muscle Pyruvate Kinase (AID 954; active = well fitted curve in the direction sought with a large enough effect, not every such curve was filed as active;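 also: 0% = uninhibited enzyme and -100% = no enzyme or full thiadiazolimine inhibition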)
Chain of Pyruvate kinase PKM (Homo sapiens) (P14618 whole entry, looked up): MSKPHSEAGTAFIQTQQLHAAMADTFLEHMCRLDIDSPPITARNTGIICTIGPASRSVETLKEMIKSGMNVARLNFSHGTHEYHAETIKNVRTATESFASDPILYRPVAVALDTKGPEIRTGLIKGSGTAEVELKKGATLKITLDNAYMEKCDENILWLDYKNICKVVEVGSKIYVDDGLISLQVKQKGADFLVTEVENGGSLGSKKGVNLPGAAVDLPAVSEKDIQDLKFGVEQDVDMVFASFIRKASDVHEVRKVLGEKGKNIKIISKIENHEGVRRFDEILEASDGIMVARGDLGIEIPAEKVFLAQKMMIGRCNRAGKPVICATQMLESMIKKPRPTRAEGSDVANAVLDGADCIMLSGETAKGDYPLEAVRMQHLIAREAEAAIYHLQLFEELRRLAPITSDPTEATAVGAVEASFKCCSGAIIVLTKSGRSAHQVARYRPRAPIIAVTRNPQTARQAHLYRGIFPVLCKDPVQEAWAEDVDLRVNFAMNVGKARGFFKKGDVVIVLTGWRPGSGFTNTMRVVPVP
Outline: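 Compound pinned into substrate mix (0.5 mM PEP, 0.1 mM ADP), then 0.1 nM PKM2 added; 1 h, RT. Stop/detection luciferase reagent added, luminescence read. Normalized to no-inhibition and no-enzyme or reference-inhibitor controls.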

[17] = target: Alpha-galactosidase A (Homo sapiens) (UniProt P06280); assay: Counterscreen for Glucocerebrosidase Inhibitors: qHTS Assay for Human alpha-Galactosidase at pH 4.5 (AID 992; active = well fitted curve in the direction sought with a large enough effect; an effect the other way counts as inactive or inconclusive; also: 0% is about no effect)
Outline: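 Steps: enzyme (2 nM final), then compound across 0.7 nM to 77 uM, then 80 uM fluorogenic galactopyranoside substrate; incubate 20 min at room temperature; quench at pH 10; measure fluorescence at 365/440 nm.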

[18] = target: alpha-glucosidase (Oryza sativa, rice) (UniProt Q653V4); assay: Counterscreen for Glucocerebrosidase Inhibitors: qHTS Assay for Rice alpha-Glucosidase at pH 5.0 (AID 997; active = well fitted curve in the direction sought with a large enough effect; an effect the other way counts as inactive or inconclusive;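 also: 0% = full activity with enzyme and -100% = basal without enzyme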)
Outline: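 Endpoint fluorogenic assay at pH 5.0: compounds (0.7 nM to 77 uM) titrated against 4 nM rice enzyme and 400 uM 4-MU-alpha-glucoside for 20 min at room temperature; NaOH/glycine stop, read ex 365/em 440 nm, Hill-fitted AC50.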

Cc1cc(-c2cc(C)c(O)c(C(C)(C)C)c2)cc(C(C)(C)C)c1O
active: Potency [2] 0.631 µM
inactive: activity change, negative = inhibition [1] -0.717% [at 7.69 µM] | activity, negative = inhibition [3] 14.1% [at 7.69 µM] | Potency [4] > 46 µM | Potency [5] > 9.22 µM | activity change, negative = inhibition [6] -3.71% [at 11.4 µM] | Potency [7] | activation [8] -9.94%

OC[C@@H]1O[C@@H](n2cnc3c(NCCc4ccccc4)ncnc32)[C@@H](O)[C@H]1O
inactive: activity change, negative = inhibition [1] -4.22% [at 38 µM] | Potency [2] | activity, negative = inhibition [3] 0.109% [at 38 µM] | Potency [4] > 46 µM | Potency [5] > 46 µM | Potency [6] | Potency [7] | Potency [9] | Potency [10] | Potency [11]

CCOC(=O)c1sc(-n2[nH]c(C)cc2=O)nc1C
inactive: activity change, negative = inhibition [1] -2.34% | activity change, negative = inhibition [12] 8.32% | activity, negative = inhibition [3] 1.64%

CO[C@H]1C=CO[C@@]2(C)Oc3c(C)c(O)c4c(O)c(c(C=NN5CCN(C)CC5)c(O)c4c3C2=O)NC(=O)C(C)=CC=C[C@H](C)[C@H](O)[C@@H](C)[C@@H](O)[C@@H](C)[C@H](OC(C)=O)[C@@H]1C
inactive: activity change, negative = inhibition [1] -3.11% | activity change, negative = inhibition [12] 18.4% | activity, negative = inhibition [3] 1.14%

COC(=O)c1ccc(-c2sc3nc(N4CCOCC4)c4c(c3c2N)CC(C)(C)OC4)o1
inactive: activity change, negative = inhibition [1] -12.7% | activity change, negative = inhibition [12] -1.53% | activity, negative = inhibition [3] 5.68%

CC1=C(c2ccc(Cl)cc2)[N+](=O)C(C)(C)N1[O-]
inactive: activity change, negative = inhibition [1] 8.72% | activity change, negative = inhibition [12] 13.4% | activity, negative = inhibition [3] -0.945%

CCCCCCCCCCCCCCCCCCOC[C@@H](COP(=O)([O-])OCC[N+](C)(C)C)OC
inactive: activity change, negative = inhibition [1] 29% [at 38 µM] | Potency [2] | activity, negative = inhibition [3] 4.35% [at 38 µM] | Potency [4] > 46 µM | Potency [5] > 46 µM | Potency [6] | Potency [7] | outcome [13] | Potency [14] | Potency [15] | outcome [16] | outcome [17] | outcome [18]

COc1ccc2c(c1)CN([C@H](C)[C@@H]1CC[C@@H]3[C@H]4CC[C@H]5C[C@@H](O)CC[C@@]5(C)[C@H]4CC[C@]31C)CO2
inactive: activity change, negative = inhibition [1] 23.1% [at 7.69 µM] | activity change, negative = inhibition [2] -18% [at 2.29 µM] | activity, negative = inhibition [3] -2.48% [at 7.69 µM] | Potency [4] > 46 µM | Potency [5] > 9.22 µM | activity change, negative = inhibition [6] -1.53% [at 11.4 µM] | Potency [7]

CN1C(=O)C2(c3ccccc31)C1CCCC=C1C(C#N)=C(N)C2(C#N)C#N (stereo not drawn)
inactive: activity change, negative = inhibition [1] -21.4% | activity change, negative = inhibition [12] -15.5% | activity, negative = inhibition [3] -7.56%
